# Screens (PubChem BioAssay)
# A selection: hits, their analogues and other compounds. The true share with any hit is near 12%.
# PLK1 PBD block: qHTS for Inhibitors of PLK1-PDB (polo-like kinase 1 - polo-box domain): Primary Screen; Serine/threonine-protein kinase PLK1 (Homo sapiens), P53350; Plk1 PBD binding of FITC phosphopeptide, fluorescence polarization; Potency, µM, for inactives: max response, negative = inhibition, hits mostly inhibitors; 2.8% of 360,000 active; further: potency means the concentration at half of the fitted maximal effect; series mostly up to about 57 µM; on the % scale 0 is the no-effect control and ±100 the full control effect; nearly all actives have a fitted effect of over 65% in size
# G9a inh: qHTS Assay for Inhibitors of Histone Lysine Methyltransferase G9a; Potency, µM (highest dose often 102 µM), for inactives: at the top dose activity, negative = inhibition, most hits filed as inhibitors; 8.8% of 350,000 active; G9a H3K9 monomethylation, AlphaScreen, 2 h; Histone-lysine N-methyltransferase EHMT2 (Homo sapiens), Q96KQ7; further: potency means the concentration at half of the fitted maximal effect; on the % scale 0 is the no-effect control and ±100 the full control effect; nearly all actives have a fitted effect of over 75% in size
# Target sequence (Q96KQ7 913-1193 limits assumed): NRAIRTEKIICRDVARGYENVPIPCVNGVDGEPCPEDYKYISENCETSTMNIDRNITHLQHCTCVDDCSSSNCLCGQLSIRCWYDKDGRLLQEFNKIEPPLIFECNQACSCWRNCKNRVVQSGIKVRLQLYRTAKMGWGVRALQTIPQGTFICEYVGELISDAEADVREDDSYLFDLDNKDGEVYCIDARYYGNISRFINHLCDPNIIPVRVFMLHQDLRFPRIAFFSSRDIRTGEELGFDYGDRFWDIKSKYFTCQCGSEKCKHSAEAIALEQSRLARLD
#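 Step 1: enzyme (final 20 nM) with compound, 15 min RT. Step 2: substrate peptide 500 nM and SAM 20 uM, 2 h RT. Step 3: anti-H3K9me1 antibody and AlphaScreen beads, 10 min, then plate read.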
# BAZ2B inh: qHTS Assay for Inhibitors of BAZ2B. AlphaScreen BAZ2B-H3K14Ac peptide displacement. Potency, µM (titrated, usually from 114 µM), for inactives: top-dose activity change, negative = inhibition, hits mostly inhibitors. 4.4% of 360,000 active. AID 504333, 2011; further: potency means the concentration at half of the fitted maximal effect; on the % scale 0 is the no-effect control and ±100 the full control effect; nearly all actives have a fitted effect of over 60% in size
#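 Complex of BAZ2B and biotin-H3K14Ac (50 nM apiece) forms over 30 min at RT, then faces library compounds up to 110 uM for another 30 min; AlphaScreen beads added, 20 min dark incubation, luminescence read.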
# HP1b binding inh: HTS for Inhibitors of HP1-beta Chromodomain Interactions with Methylated Histone Tails. Chromobox protein homolog 1 (Homo sapiens), P83916. Potency, µM (doses to about 114 µM), for inactives: at the highest dose activity change, negative = inhibition, hits mostly inhibitors. 0.56% of 390,000 active. AlphaScreen HP1-beta / biotin-H3K9me3 peptide binding; further: potency means the concentration at half of the fitted maximal effect; nearly all actives have a fitted effect of over 70% in size
# Target sequence (P83916 whole entry, looked up): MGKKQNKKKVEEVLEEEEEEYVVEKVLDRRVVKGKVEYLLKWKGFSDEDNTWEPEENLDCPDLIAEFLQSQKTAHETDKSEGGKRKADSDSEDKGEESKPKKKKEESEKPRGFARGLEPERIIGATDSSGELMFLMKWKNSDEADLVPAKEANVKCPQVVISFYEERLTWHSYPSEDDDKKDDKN
#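 Compound inhibition of the preformed complex between 50 nM HP1-beta and 50 nM biotinylated H3K9me3 peptide was read by AlphaScreen. Buffer was PBS pH 7.4 with 0.01% Tween-20. Incubations ran 30 min at room temperature, with 10 ug/mL donor/acceptor beads.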
# PI5P4K alpha inh: qHTS for Inhibitors of phosphatidylinositol 5-phosphate 4-kinase (PI5P4K) | 1.2% of 330,000 active | PI5P4Kalpha enzyme, ADP-Glo luminescence, 60 min; hits give low values | max response, %; active means max response of -50% or lower; inconclusive means between -30% and -50%; inactive means -30% or higher; further: value at the top dose of about 77 µM; on the % scale 0 is the no-effect control and ±100 the full control effect
#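 Quantitative HTS of the MLSMR library against PI5P4Kalpha with substrate. ATP added last at 5 microM final; room temperature, 60 minutes. Remaining ATP depleted, ADP converted and read as luminescence.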
# JMJD2A Tudor: qHTS Assay for Inhibitors of JMJD2A-Tudor Domain; Lysine-specific demethylase 4A (Homo sapiens), O75164; AlphaScreen JMJD2A-Tudor / H3K4me3 peptide binding; Potency, µM (series often up to 114 µM), for the others: at the highest dose activity change, negative = inhibition, actives largely listed as inhibitors; 4.4% of 390,000 active; further: potency means the concentration at half of the fitted maximal effect; on the % scale 0 is the no-effect control and ±100 the full control effect; nearly all actives have a fitted effect of over 50% in size
# Starred values were filed as active, the others as inactive; i = inactive; u = inconclusive; x = no result shown; ! = not active in a repeat; [ ] = dose if it differs, or a comment. Unless noted, the call rests on the fitted dose curve; in most records, active means well fitted curve in the direction sought with a large enough effect; inconclusive means small, poorly fitted or top-dose-only effect, or another doubt; inactive means no such curve, though single readings can be large; an effect the other way counts as inactive or inconclusive.
SMILES,PLK1 PBD block,G9a inh,BAZ2B inh,HP1b binding inh,PI5P4K alpha inh,JMJD2A Tudor
CCCOc1ccc(N2C(=O)CC(NCCNc3ccc([N+](=O)[O-])cn3)C2=O)cc1 (configuration not stated),6%,13µM*,-26%,33%,-10,-18%
Cc1cc(-n2nc3ccc(Cl)cc3n2)c(O)c(C(C)(C)C)c1,x,2%[12.7 µM],x,x,x,x
OCC[C@H]1C[C@@H](O)[C@H](O)[C@@]2(CCc3ccccc3CO2)O1,-4%,-11%[2.33 µM],6%,50%,2,-6%
O=C(NNc1nc2cc3c(cc2s1)OCO3)c1cccc(F)c1,-2%,8.9µM*,-5%,32%,-7,-15%
Cc1nccn1CCc1n[nH]c(=S)n1Cc1ccccc1,-11%,2µM*,14%,35%,2,40µM*
O=C(CC1N=C2c3ccccc3N=C(SCc3ccccc3Cl)N2C1=O)NCc1cccs1 (configuration not stated),x,4%[59 µM],-13%,-7%,x,-24%
Nc1nonc1-c1nc2ccccc2n1CC(=O)Nc1ccccc1,-16%,6%[12.7 µM],-2%,14%,-15,-2%
COc1ccc(N=Cc2c(O)ccc3ccccc23)cc1,-11%,0.79µM*,-20%,82%,8,35%
O=C1NCCCC1C(=O)N/N=C/c1ccc([N+](=O)[O-])cc1 (configuration not stated),2%,-4%,1%,53%,7,-3%
COc1ccc(C2=NN3C(C2)c2ccccc2OC3c2cccs2)cc1 (configuration not stated),-5%,40µM*,u,27%,-4,-20%
CCOc1ccc(-c2nc3c(c(CC)nn3-c3ccccc3)c3cc(OC)c(OC)cc23)cc1,x,-8%[59 µM],3%,38%,x,-3%
O=C(CN1CCN(c2ccc(Cl)cc2)CC1)c1ccc2c(c1)OCO2,-18%,12%[0.0925 µM],u,22%,1,-34%
CCN(CC)CCCNC(=O)C(C)Sc1nc(-c2ccccc2)cc(C(F)(F)F)n1 (configuration not stated),2%,x,-17%,60%,-1,-1%
c1ccc(C(c2nnnn2C2CCCC2)N2CCCCCC2)nc1 (configuration not stated),-5%,28µM*,50µM*,7%,x,50µM*
COc1cc(C=C(c2nc3ccccc3s2)c2nc3ccccc3s2)ccc1O,-5%,3.5µM*,35µM*,u,9,45µM*
CC(=O)c1cccc(NC(=O)N2CCCC2C(=O)Nc2ccc3c(c2)OCO3)c1 (configuration not stated),30µM*,8%,-23%,2%,2,-20%
CCCCNC(=O)Cn1c(=O)cc(C)c2c(C)nn(-c3ccc(CC)cc3)c21,x,7%[59 µM],-3%,32%,x,-11%
COc1ccccc1NC(=O)CSC1=Nc2ccccc2C2=NC(CC(=O)NCc3ccc4c(c3)OCO4)C(=O)N12 (configuration not stated),x,-3%[59 µM],-16%,7%,x,-31%
S=C(SSC(=S)N1CCOCC1)N1CCOCC1,1.5µM*,x,x,x,-88*,x
Cc1nnc(Nc2ccc(S(N)(=O)=O)cc2)c2ccccc12,-11%,-4%,-7%,22%,0,-22%
CC(OC(=O)c1ccc2c(c1)C(=O)N(Cc1ccncc1)C2=O)C(=O)Nc1cccc(Cl)c1Cl (configuration not stated),-4%,89µM*,0%,-5%,-8,-28%
COc1ccc(C2=NS(=O)(=O)N(C)C(C(=O)NC(C)c3ccccc3)=C2)cc1OC (configuration not stated),-7%,-8%[59 µM],10%,37%,4,-27%
CCOc1ccc(C2(C)NC(=O)N(CCN(C)C)C2=O)cc1 (configuration not stated),-6%,-1%[0.501 µM],12%,35%,-1,-19%
O=C1CCCN1CCCNCC(O)c1ccccc1 (configuration not stated),4%,-2%,u,u,-3,1µM*
CCOc1ccc(NC(=O)C2CSC(c3ccncc3)=N2)cc1 (configuration not stated),-13%,50µM*,-5%,27%,-22,-7%
SMILES,PLK1 PBD block,G9a inh,BAZ2B inh,HP1b binding inh,PI5P4K alpha inh,JMJD2A Tudor
Cc1ccc(S(=O)(=O)c2nc(-c3ccccc3Cl)oc2NCCCN2CCOCC2)cc1,-16%,x,-11%,-32%,-4,u
CC1CC(=O)NN1C(=O)c1ccccc1 (configuration not stated),-12%,79µM*,79µM*,-17%,2,28µM*
Cc1c(NC(=O)c2ccc(COc3ccc4ccccc4c3)o2)c(=O)n(-c2ccccc2)n1C,-14%,u,50µM*,1%,-4,-31%
O=C(NC(=O)c1csnn1)Nc1ccccc1Cl,-7%,89µM*,-20%,27%,-2,-16%
Cn1c(O)c(N=Nc2ccc(F)cc2)c2ccccc21,-24%,25µM*,-3%,u,26,-31%
Cc1cc(C)nc(SCNC(=O)c2ccc(F)cc2)n1,-17%,u,-1%,48%,-13,-35%
CCC(=O)Nc1ccccc1-c1nc2ccccc2n(C(C)C(=O)Nc2cccc(Cl)c2C)c1=O (configuration not stated),x,u,u,48%,x,-13%
COc1ccccc1OCC(=O)Nc1cc(Cl)ccc1N1CCCCC1,-3%,4%[2.33 µM],13%,82%,2,21%
Cc1nc2ccc(Cl)cc2nc(C)/c1=N\O,-4%,28µM*,-1%,34%,6,-13%
O=C(CSc1nccn1Cc1ccco1)Nc1ccc(OC(F)(F)F)cc1,x,-44%[59 µM],u,-1%[57 µM],x,u
COc1ccc(N=Nc2cc(-c3ccccc3)ccc2O)cc1,2%,u,10µM*,u,33,13µM*
Cc1cc(C)cc(NC(=O)N2CCN(C(=O)c3nsc4ccccc34)CC2)c1,x,4%[59 µM],0%,31%[57 µM],x,-1%
COc1cccc(CN2CCN(C(=O)[C@H]3O[C@@H](n4cnc5c(N)ncnc54)[C@H](O)[C@@H]3O)CC2=O)c1,-11%,x,x,x,1,x
O=C(c1cc2c(s1)-c1ccccc1OC2)N1CCN(c2ccccc2)CC1,-9%,1.1µM*!,4%,21%,-4,-13%
CCOc1ccc(NC(=O)C(=O)N/N=C\c2ccc(CNS(=O)(=O)c3ccccc3)o2)cc1,-1%,21%[59 µM],-13%,46%,-11,-6%
Cc1ccc(NS(=O)(=O)c2cc3c(cc2N2CCC2)NC(=O)CC3)cc1C,x,x,x,x,x,-15%
COCCCn1c(-c2ccc(S(=O)(=O)N3CCOCC3)cc2)csc1=Nc1ccccc1,-10%,u,u,u,4,u
Cc1nn(Cc2ccccc2)c(C)c1NC(=O)CCCn1nc([N+](=O)[O-])c(Cl)c1C,-12%,22%,8%,13%,1,40µM*
O=C(NCCc1ccccc1)C1Cc2c(-c3ccccc3)ccnc2O1 (configuration not stated),-11%,x,x,x,-3,x
CC(C)C[C@@H]1NC(=O)[C@H](CO)NC(=O)c2cc([N+](=O)[O-])cc(I)c2OCC[C@@H](C(N)=O)NC1=O,-13%,40µM*,-32%,28%,-6,-9%
